Source: PubChem BioAssay
POLI inh – inhibitors of human DNA polymerase iota. Q9UNA4. Pol iota fluorescent replication assay, 10 min. Potency, µM (titrated, usually from 115 µM), without a hit: at the highest dose activity, negative = inhibition, most hits filed as inhibitors. 1% of 390,000 active. AID 588590
Target sequence (Q9UNA4 whole entry, looked up): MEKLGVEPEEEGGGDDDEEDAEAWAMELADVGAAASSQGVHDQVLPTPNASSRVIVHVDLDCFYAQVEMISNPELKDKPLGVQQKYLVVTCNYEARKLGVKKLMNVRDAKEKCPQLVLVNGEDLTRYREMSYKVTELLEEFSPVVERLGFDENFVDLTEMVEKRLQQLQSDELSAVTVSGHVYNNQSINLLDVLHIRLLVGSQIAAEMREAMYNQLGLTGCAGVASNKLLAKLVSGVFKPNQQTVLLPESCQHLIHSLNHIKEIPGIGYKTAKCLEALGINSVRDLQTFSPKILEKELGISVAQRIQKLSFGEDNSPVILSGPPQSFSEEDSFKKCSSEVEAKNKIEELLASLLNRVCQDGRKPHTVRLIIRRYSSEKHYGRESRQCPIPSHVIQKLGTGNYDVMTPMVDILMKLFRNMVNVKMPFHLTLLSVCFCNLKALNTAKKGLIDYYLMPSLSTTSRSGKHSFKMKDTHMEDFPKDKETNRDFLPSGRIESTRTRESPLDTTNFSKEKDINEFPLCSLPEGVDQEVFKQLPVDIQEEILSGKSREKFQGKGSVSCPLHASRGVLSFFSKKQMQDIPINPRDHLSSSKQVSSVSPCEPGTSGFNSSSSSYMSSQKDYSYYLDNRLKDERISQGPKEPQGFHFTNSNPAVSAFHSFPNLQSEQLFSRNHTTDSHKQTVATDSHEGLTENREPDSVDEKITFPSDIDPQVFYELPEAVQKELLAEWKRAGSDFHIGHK
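Fluorescent replication assay read twice, at 0 min and 10 min after adding 50 nM (final) substrate. Enzyme (10 nM) and compounds were first incubated 15 min at room temperature; enzyme-free buffer wells were negative controls.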
Pol beta inh – inhibitors of human DNA polymerase beta; P06746; Pol beta primer extension/strand displacement, fluorescence kinetic; Potency, µM (doses to about 114 µM), inactives show at the highest dose activity change, negative = inhibition, usual class: inhibitors; 1.3% of 340,000 active; AID 485314; also: % is scaled to controls: 0 for no effect and ±100 for the full control effect
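Enzyme-only controls used 10 nM Pol beta; buffer lacking enzyme served as negative control. Compound preincubated 15 min, then 50 nM substrate added; 0 and 10 min reads at room temperature.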
POLK inh – DNA polymerase kappa (human) inhibition; Potency, µM (titrated, usually from 107 µM), inactives show at the top dose activity, negative = inhibition, most hits filed as inhibitors; AID 588579; Q9UBT6; purified Pol kappa, fluorescent DNA synthesis assay, 10 min; 0.53% of 400,000 active; also: % is scaled to controls: 0 for no effect and ±100 for the full control effect
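Kinetic fluorescence readout at 0 and 10 min followed reaction start with substrate at 50 nM final. Beforehand, enzyme (10 nM Pol kappa) stood 15 min with compound at room temperature; buffer-only wells were negative controls.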
FEN1 inhibitor – human FEN1 inhibition. P39748. Recombinant FEN1 flap cleavage, fluorescence, 15 min. Potency, µM (titrated, usually from 114 µM), inactives show at the highest dose activity change, negative = inhibition, hits mostly inhibitors. 0.35% of 390,000 active. AID 588795; also: % is scaled to controls: 0 for no effect and ±100 for the full control effect; nearly all actives have a fitted effect of over 65% in size
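Steps: FEN1 (10 nM) dispensed; compound added by pin tool; 15 min at room temperature; substrate added to 50 nM final; reads at 0 min and 15 min; data normalized and fitted (four-parameter Hill).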
Pol eta inh – DNA polymerase eta (human) inhibition; Q9Y253; recombinant Pol eta, fluorescent DNA replication assay; Potency, µM (highest dose often 114 µM), without a hit: at the top dose activity change, negative = inhibition, most hits filed as inhibitors; 1.2% of 390,000 active; also: % is scaled to controls: 0 for no effect and ±100 for the full control effect
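Fluorescent replication assay: 50 nM final substrate added after a 15 min room-temperature compound preincubation with 10 nM enzyme. Signal taken at 0 min and again at 10 min.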
WRN inhibitor – blocks human WRN helicase; AID 651768; 0.46% of 360,000 active; WRN helicase unwinding, fluorescent forked duplex, kinetic; Potency, µM (highest dose often 114 µM), for the others: at the highest dose activity change, negative = inhibition, actives largely listed as inhibitors; Q14191; also: % is scaled to controls: 0 for no effect and ±100 for the full control effect; nearly all actives have a fitted effect of over 55% in size
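Kinetic red-fluorescence monitoring (525/598 nm) tracks WRN helicase activity after 100 nM fluorophore-quencher forked duplex and 2 mM ATP are added to 20 nM enzyme pretreated 15 min at room temperature with compound.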
Active calls of the source: *; ? = inconclusive; / = not tested or not shown; ! = not active in a repeat; [ ] = remark or other dose. Shown are actives, neighbours in structure and some others; about 2.4% of the full set was active somewhere. Calls follow the shape of the dose curve; as a rule, active = well fitted curve in the direction sought with a large enough effect; inconclusive = small, poorly fitted or top-dose-only effect, or another doubt; inactive = no such curve, though single readings can be large; an effect the other way counts as inactive or inconclusive. Potency is read from the fitted curve at half-maximal effect.

SMILES	POLI inh	Pol beta inh	POLK inh	FEN1 inhibitor	Pol eta inh	WRN inhibitor
COc1cccc(/C=N/NC(=O)c2c(C)nc3ccc(Br)cn23)c1O	?	79.4µM*	-9.7%	-6.1%	9.0%	-11.2%
Cc1ccc(NC(=S)NC(=O)/C=C/c2ccco2)c(O)c1	?	17.8µM*	?	-12.5%	?	-19.3%
Cc1nc(N=Nc2cc(S(=O)(=O)O)ccc2S(=O)(=O)O)c(COP(=O)(O)O)c(C=O)c1O	/	/	2µM*	/	/	/
CCOC(=O)/C=C1\SCC(=O)N1Cc1nnc(-c2ccccc2Br)o1	?	22.4µM*	-7.1%	-8.7%	?	-17.9%
OCC1=C[C@@H](O)[C@@H]2C=CO[C@@H](OC3O[C@H](CO)[C@@H](O)[C@H](O)[C@H]3O)[C@H]12 (some centres not stated)	/	/	18.0%[60.1 µM]	/	/	/
CCCCc1ccc(C(=O)COC(=O)c2ccc3nc(C)c(C)nc3c2)cc1	17.8%	/	-2.1%	-0.3%	/	/
CCN(CC(=O)NC(C)(C)C)Cc1cc(=O)n2c(-c3ccccc3)csc2n1	44.7µM*	?	-41.9%	0.4%	?	-17.0%
O=C(O)COc1ccccc1/C=C1\SC(=Nc2ccc(F)cc2)N(c2ccc(F)cc2)C1=O	15.0%	-5.1%	5.2%	-33.9%	56.2µM*	-0.2%[11.6 µM]
O=C(O)c1cccc(-c2ccc(/C=N/n3cnnc3)o2)c1	-2.7%	?	-21.1%	14.2%	?	-4.7%
CCOc1ccc2[nH]c3c(NCCN(C)C)ncnc3c2c1	/	56.2µM*	/	/	/	/
CC1=C(C#N)C(=O)NC(=O)/C1=C/c1ccc(-c2ccc(S(N)(=O)=O)cc2)o1	?	?	?	-18.9%	14.1µM*	?
CCOC(=O)C1=C(C)OC(=Cc2ccccc2)C1=O	/	/	/	/	-26.5%	-11.5%
O=C(CSc1ncc(S(=O)(=O)c2ccc(Cl)cc2)c(=O)[nH]1)Nc1cccc(C(F)(F)F)c1	?	?	-1.8%	0.0%	-26.2%	/
CCOc1cc(/C=C2/NC(=O)NC2=O)cc(Br)c1OCc1ccc(C(=O)O)cc1	?	25.1µM*	-1.3%	?	?	?
CCc1ccc(Cn2c(CNS(=O)(=O)c3ccc(F)c(Cl)c3)nc3cccnc32)cc1	8.2%	-3.1%	-8.7%[60.1 µM]	20.3%	-14.5%	/
CC12CN3CC(C)(CN(C1)C3c1ccc3ccccc3c1O)C2=O (configuration not stated)	79.4µM*	12.1%	-5.9%	0.1%	-8.7%	-0.2%
COc1ccc(C(=O)n2nc(-c3ccco3)nc2SC)cc1OC	31.6µM*	?	-9.6%	0.6%	?	?
COc1cccc(NC(=O)CSc2nnc(NC(=O)NC3CCCCC3)s2)c1	10.6%	3.1%	-6.9%[60.1 µM]	-16.0%	-11.3%	/
COc1cc2nc(N3CCCN(C)CC3)nc(N)c2cc1OC	-13.3%	/	-29.8%	?	/	/
Cc1cccc(OCCCCn2nnc3sc4c(c3c2=O)CCC(C)C4)c1 (configuration not stated)	?	14.1µM*	-25.5%	2.8%	/	/
CCN(CC)CCOc1ccc(-c2nc3cc(Cl)ccc3s2)cc1	/	/	3.5%[19.4 µM]	/	/	/
COc1cccc(/C=N\NC(=O)c2ccc(Cn3cc(Br)c([N+](=O)[O-])n3)o2)c1O	-7.4%	39.8µM*	-12.0%	-12.9%	-11.3%	-18.0%
CC(C)(C)NC(=O)Cc1ccc(S(=O)(=O)N2CCCC2)s1	-7.5%	35.5µM*	-23.0%	-7.6%	14.1µM*	-2.5%[11.6 µM]
COc1cc(/C=N\Nc2nncn2N)ccc1OC(C)=O	7.08µM*	16.9%	-27.0%	-12.8%	-10.3%	0.4%[11.6 µM]
COc1cc(/C=N/NC(=O)COc2ccc([N+](=O)[O-])cc2)ccc1OCC(=O)N1CCOCC1	-7.8%	17.8µM*	-15.7%	5.4%	-1.2%	-3.2%
SMILES	POLI inh	Pol beta inh	POLK inh	FEN1 inhibitor	Pol eta inh	WRN inhibitor
CCn1c(SCC(=O)Nc2oc(-c3ccccc3)c(-c3ccccc3)c2C#N)nnc1-c1ccncc1	?	0.1%	?	-18.4%	70.8µM*	-5.7%[11.6 µM]
Cc1ccccc1CN1CCc2nc(Nc3ccc4c(c3)OCCO4)ncc2C1	-2.2%	-10.9%	5.3%[60.1 µM]	-5.0%	/	/
O=C(O)COc1ccccc1C1Nc2ccccc2-c2nnc(SCc3ccc(Cl)cc3)nc2O1 (configuration not stated)	-7.2%	2.51µM*	-18.7%	-18.8%	-4.9%	/
CCN(c1ccccc1)S(=O)(=O)c1cc(C(=O)OC(C)C(=O)Nc2ccc3c(c2)OCCO3)ccc1C (configuration not stated)	?	10µM*	?	1.3%	?	-9.6%[11.6 µM]
CCOc1ccc(CCNC(=O)c2cc3c(=O)oc4ccc(C)cc4c3s2)cc1OCC	-3.2%	-0.3%	-22.7%	-0.3%	-16.8%	/
C=C1C=C(C)n2ncc(C(=O)Nc3ccc(C)cn3)c2N1	?	/	-1.4%	-11.3%	/	/
CCN(C(=O)COC(=O)c1ccc([N+](=O)[O-])o1)c1cccc2ccccc12	-19.9%	/	-17.8%	28.2µM*	?	13.5%
Cc1ccc(C2NC(=S)N3C(c4ccc(C)cc4)NC(=S)N23)cc1 (configuration not stated)	/	/	/	/	-9.8%	-1.5%
Cc1ccc(-n2nc3c(N4CCC(C(=O)N5CCCCC5)CC4)nnc(C)c3c2C)cc1	8.0%	29.8%	-5.6%	-12.8%	-9.8%	/
COc1cc2c(cc1OC)[C@@H]1O[C@](c3ccsc3)(C2)Oc2cc(C)n(-c3ccccc3)c(=O)c21	/	11.2%[22.9 µM]	/	/	/	/
Cc1ccc(SC2=NS(=O)(=O)c3ccccc32)c(C)c1	-5.5%	/	-16.3%	-25.2%	/	/
Cc1ccc(S(=O)(=O)NCC(=O)N(CC(=O)NCC2CCCO2)Cc2ccccc2)cc1 (configuration not stated)	8.8%	-0.7%	-0.5%	0.7%	-11.4%	-0.7%
O=C1NC(=O)C(c2ccccc2[N+](=O)[O-])=C1Nc1ccc(O)c(Cl)c1	28.2µM*!	11.2µM*	11.2µM*!	-11.3%	?	7.9%
Cc1ccc(NC(=O)C(=Cc2ccc(C(=O)O)cc2)C(=O)Nc2ccc(C)cc2C)c(C)c1	12.6µM*	-25.3%	7.9%	-2.3%	79.4µM*	?
Cc1ccc(N2C(=O)CS(=O)(=O)C23C(=O)N(Cc2ccccc2C)c2ccccc23)cc1Cl (configuration not stated)	-11.7%	4.1%	-1.5%	-18.8%	-1.7%	/
COc1ccc(/C=C2/SC(=S)N(CC(=O)O)C2=O)cc1OCc1ccc(Cl)cc1	-1.1%	?	-3.8%	?	?	56.2µM*
CN(C)c1ccc(/C=C2/CCc3ccccc32)cc1	8.9%	/	-12.8%	5.1%	/	/
COc1ccc(-c2cc(C(=O)OCC(=O)N3CCOCC3)c3ccccc3n2)cc1	17.4%	/	-12.3%	-28.8%	-7.7%	9.0%
